Measured values taken from PubChem BioAssay AID1159580 (chemical genetic matrix, 2015).
Where “and” joins values, the source holds several entries; their conditions need not be identical. Equal entries are not always repeated. In all, about 5,500 compounds went through this assay and about 2,000 (36%) were called active. Not shown: some 18% with an inconclusive outcome. No stated cut-off is given here; in the data, active means normalized growth mostly below about 0.91 (no sharp cut-off); inconclusive means no clear call, values can overlap the other calls; inactive means mostly above about 0.92. The list shows a part of the results.

Assay: chemical genetic growth profiling, strain panel (AID 1159580);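 further: tested at 20 µM; growth read once vehicle control cultures reached saturation at 30 °C; 1 = growth at the plate median or of vehicle wells; lower values mean less growth of the strain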
Settings: S. cerevisiae deletion strains, growth OD

Measured: normalized growth

CCC1C(=O)OCC1Cc1cncn1C (stereo not given)
inactive: locus YAL013W, strain DEP1, active compounds read low 1.01 and 0.986 | locus YAL021C, strain ccr4, active compounds read low 1.01 | locus YAL026C, strain drs2, active compounds read low 1.01 and 1.02 | locus YAL030W, strain snc1, active compounds read low 1.03 and 1.01 | locus YAL040C, strain CLN3, active compounds read low 1.04 and 1.02 | locus YBL061C, strain skt5, active compounds read low 1.03 and 1.02 | locus YBR009C, strain hhf1, active compounds read low 1.01 and 1 | locus YBR021W, strain FUR4, active compounds read low 0.985 and 1 | locus YBR023C, strain chs3, active compounds read low 1.03 and 1.02 | locus YBR171W, strain sec66, active compounds read low 1.02 and 1.03 | locus YBR229C, strain ROT2, active compounds read low 1.01 | locus YBR231C, strain swc5, active compounds read low 1.02 and 1.01 | locus YBR279W, strain paf1, active compounds read low 1.03 and 1.01 | locus YCL011C, strain gbp2, active compounds read low 1.03 and 1.02 | locus YCL016C, strain dcc1, active compounds read low 1.03 and 1.02 | locus YCL029C, strain bik1, active compounds read low 1.03 and 0.998 | locus YCL061C, strain MRC1 (second series), active compounds read low 1.01 and 0.993 | locus YCL061C, strain MRC1, active compounds read low 1.01 | locus YCL069W, strain vba3, active compounds read low 1.02 and 1.01 | locus YCR088W, strain abp1, active compounds read low 1.02 and 1 | locus YDL005C, strain med2, active compounds read low 1.01 and 1.03 | locus YDL035C, strain GPR1, active compounds read low 1.01 | locus YDL040C, strain nat1, active compounds read low 1.02 and 1.01 | locus YDL074C, strain BRE1, active compounds read low 1.02 and 1.03 | locus YDL101C, strain DUN1, active compounds read low 1.02 | locus YDL134C, strain PPH21, active compounds read low 1.01 and 1.02 | locus YDL185W, strain tfp1, active compounds read low 1.02 and 1 | locus YDL192W, strain arf1, active compounds read low 1.02 and 1 | locus YDR001C, strain nth1, active compounds read low 1.01 and 1 | locus YDR069C, strain doa4, active compounds read low 1.01 and 1.02 | locus YDR101C, strain arx1, active compounds read low 1.02 and 0.975 | locus YDR137W, strain rgp1, active compounds read low 1.05 and 1.1 | locus YDR159W, strain sac3, active compounds read low 1.01 and 1.02 | locus YDR162C, strain NBP2, active compounds read low 1.01 and 1.05 | locus YDR195W, strain ref2 1 and 0.98 | locus YDR297W, strain sur2, active compounds read low 1.02 | locus YDR318W, strain mcm21, active compounds read low 1.03 and 0.997 | locus YDR334W, strain swr1, active compounds read low 1.01 and 1.02 | locus YDR335W, strain msn5, active compounds read low 1.02 | locus YDR363W, strain ESC2, active compounds read low 1.03 and 1.01 | locus YDR388W, active compounds read low 1.02 and 0.992 | locus YDR392W, strain spt3, active compounds read low 0.976 and 0.974 | locus YDR502C, strain sam2, active compounds read low 1.04 and 1.01 | locus YEL003W, strain gim4, active compounds read low 1.01 and 1.02 | locus YEL037C, strain rad23, active compounds read low 1.01 | locus YEL061C, strain CIN8 (second series), active compounds read low 1.02 and 1.03 | locus YEL061C, strain CIN8, active compounds read low 1.01 | locus YER002W, strain NOP16, active compounds read low 1.02 and 0.975 | locus YER015W, strain faa2, active compounds read low 1.02 and 1.01 | locus YER016W, strain bim1, active compounds read low 1.01 | locus YER110C, active compounds read low 1.02 and 0.99 | locus YER111C, strain swi4, active compounds read low 1.02 | locus YER155C, strain BEM2 (second series), active compounds read low 1.01 and 1.03 | locus YER155C, strain BEM2, active compounds read low 0.99 and 1 | locus YER167W, strain BCK2, active compounds read low 1.01 and 1.02 | locus YFR010W, strain ubp6, active compounds read low 1.03 and 1 | locus YGL078C, strain dbp3, active compounds read low 1.01 and 1 | locus YGL086W, strain mad1, active compounds read low 1 and 0.996 | locus YGL167C, strain pmr1, active compounds read low 1.03 | locus YGL173C, strain kem1, active compounds read low 1.01 | locus YGL227W, strain vid30, active compounds read low 1.02 | locus YGL240W, strain doc1, active compounds read low 1.01 | locus YGL248W, strain PDE1, active compounds read low 1.01 and 1.02 | locus YGL253W, strain hxk2, active compounds read low 1.01 | locus YGR078C, strain PAC10, active compounds read low 1.04 and 1 and 1.02 | locus YGR135W, strain pre9, active compounds read low 1.01 | locus YGR229C, strain SMI1, active compounds read low 1.02 and 1 and 0.999 | locus YGR252W, strain gcn5, active compounds read low 0.969 and 0.983 | locus YHR013C, strain ard1, active compounds read low 1.06 and 1.01 | locus YHR027C, strain rpn1, active compounds read low 1.02 | locus YHR030C, strain SLT2, active compounds read low 1.01 and 0.975 | locus YHR079C, strain IRE1 (second series), active compounds read low 1.03 and 0.989 | locus YHR079C, strain IRE1, active compounds read low 0.975 | locus YHR094C, strain hxt1, active compounds read low 1.02 and 0.997 | locus YHR129C, strain ARP1, active compounds read low 1.01 | locus YHR142W, strain chs7, active compounds read low 1.03 and 1.01 | locus YHR200W, strain rpn10, active compounds read low 1.01 and 0.999 | locus YIL066C, strain RNR3, active compounds read low 1.02 and 1.01 | locus YIL073C, strain SPO22, active compounds read low 1.06 and 1.02 | locus YIL125W, strain kgd1, active compounds read low 0.997 and 1.01 | locus YIR030C, strain dcg1, active compounds read low 1.02 and 0.993 | locus YJL092W, strain hpr5, active compounds read low 1.01 | locus YJL095W, strain BCK1 (second series), active compounds read low 1.02 | locus YJL095W, strain BCK1, active compounds read low 1.03 and 0.988 and 1.01 | locus YJL115W, strain asf1, active compounds read low 1.01 and 1.02 | locus YJL129C, strain trk1, active compounds read low 1.04 and 1.03 | locus YJL134W, strain LCB3, active compounds read low 1.01 | locus YJL154C, strain vps35, active compounds read low 1.02 and 1.01 | locus YJL164C, strain tpk1, active compounds read low 1.01 and 1.02 | locus YJL166W, strain qcr8, active compounds read low 1.02 | locus YJL168C, strain set2, active compounds read low 1.01 and 0.999 | locus YJL187C, strain SWE1 (second series), active compounds read low 1.02 and 1.01 | locus YJL187C, strain SWE1, active compounds read low 1.02 and 1.01 | locus YJR043C, strain POL32, active compounds read low 1.02 and 1 | locus YJR066W, strain TOR1, active compounds read low 0.971
